HIV RNase H inh-1: inhibitors of HIV-1 reverse transcriptase RNase H. P04585. RT-RNase H RNA/DNA duplex cleavage, fluorescence. inhibition, % at 10 µM. hit rate 1.9% among 65,000; in the data active = inhibition above about 50%
HIV RNase H inh-2: confirmation of HIV-1 reverse transcriptase RNase H inhibitors; inhibition, % at 10 µM; hit rate 39% among 1,000; Recombinant RT RNase H, fluorescent RNA/DNA duplex cleavage; shares compounds with HIV RNase H inh-1; in the data active = inhibition above about 48%
Starred values were filed as active, the others as inactive; ? = inconclusive. Many of the other results were omitted from the sample, so hits are more common in it than they were.

SMILES	HIV RNase H inh-1	others
Cc1ccc(-c2nnn(CC(=O)Nc3ccc(S(=O)(=O)N4CCC(C)CC4)cc3)n2)cc1	40
O=c1[nH]c(SCc2cccc(Cl)c2)nc2c1CCCC2	-32
COc1ccc2[nH]c3nc(SCc4nnc(-c5ccc(C)cc5)o4)nnc3c2c1	60*	HIV RNase H inh-2=8
CC(C)C(c1nnnn1Cc1ccccc1)N1CCN(Cc2ccc3c(c2)OCO3)CC1 (configuration not stated)	2
Cc1nnc2sc(-c3cccc4ccccc34)nn12	-24
Cc1cc(NS(=O)(=O)c2ccc(NC(=O)Cc3cccs3)cc2)no1	-7
Cn1c(C(O)c2ccccc2)nc(Cl)c1Cl (configuration not stated)	-13
COc1ccc2nc(S(=O)Cc3ncc(C)c(OC)c3C)[nH]c2c1 (configuration not stated)	76*	HIV RNase H inh-2=18
COc1cc(C(=O)N2CCC(c3nc(-c4cccnc4)no3)CC2)cc(OC)c1OC	-3
N#CN=C1CCCCCN1CC(N)=O	-5
O=C(/C=C/c1ccccc1)c1ccccc1	-42
O=C(CSc1nnc(CN2CCOCC2)n1-c1ccccc1)N1CCc2ccccc21	-8
Nc1ccc2nn(-c3cccc4ccccc34)nc2c1	11
CSc1ccc(Cl)c(C(=O)OCC(=O)N2CCOCC2)c1	-8
Cc1cc(C)nc(SCC(=O)Nc2ccc(S(=O)(=O)Nc3onc(C)c3C)cc2)n1	2
CC1CC(C)CN(C(=O)Cn2c(=O)n(CCCCC(=O)NCc3ccco3)c(=O)c3ccccc32)C1 (configuration not stated)	-11
COc1ccc(Cn2nnnc2C(c2cc3cccc(C)c3[nH]c2=O)N2CCOCC2)cc1 (configuration not stated)	54*	HIV RNase H inh-2=4
O=C(Nc1ccccc1C(=O)NCc1ccco1)NC1CCCCC1	-3
CCC(=O)N1C(C(=O)N2CCCC2)CSC1c1ccc(OC)cc1 (configuration not stated)	-8
COC(=O)C1=C(C(=O)c2ccccc2)C(c2cccs2)n2nnnc2N1 (configuration not stated)	-1
Cc1cccc(-c2nsc(SCC(=O)Nc3cc(C)on3)n2)c1	70*	HIV RNase H inh-2=48
O=C(NCc1cccnc1)c1ccc2c(c1)OCO2	-1
CCCc1cc(=O)[nH]c(SCC(=O)N2CCN(S(=O)(=O)c3ccc(C)cc3)C2)n1	-12
O=C1[C@@H]2C(c3ccccc3Cl)=NO[C@@H]2C(=O)N1Cc1ccccc1	0
Cc1cccc(NC(=O)Cn2c(C)c(C#N)c3ccccc32)c1C	72*	HIV RNase H inh-2=63*
SMILES	HIV RNase H inh-1	others
COc1ccc(CCNC(=O)CCCn2c(SCC#N)nc3ccccc3c2=O)cc1OC	-14
CCOc1ccc(C2=Nn3c(nnc3-c3ccccc3OC)SC2)cc1	3
Cn1c(=O)c(C(=S)NC(=O)C2CC2)c(N)n(Cc2ccccc2)c1=O	13
CC(C)(C)NC(=O)c1sccc1C(=O)O	11
Cc1ccc(-n2c(N)c(C(=O)N3CCOCC3)sc2=S)cc1	95*	HIV RNase H inh-2=76*
CCCn1c(SCC(=O)N2CCCc3ccccc32)nnc1-c1ccccn1	-14
c1ccc2c(c1)nnn2Cc1nnc2sc(-c3ccc4c(c3)OCCO4)nn12	91*	HIV RNase H inh-2=52*
CCc1nc2c(n1O)CCc1nonc1-2	7
O=c1c(-c2nc3ccccc3o2)c2oc3ccccc3n2c2ccccc12	-38
O=C(Nc1cccc(C(F)(F)F)c1)C1CCCN1S(=O)(=O)c1cccc2cccnc12 (configuration not stated)	-33
Cc1noc(NS(=O)(=O)c2ccc(NC(=O)CSc3nc4c(cc3C#N)CCC4)cc2)c1C	78*	HIV RNase H inh-2=?
CCOc1ccccc1NC(=O)c1nc[nH]c1C(=O)Nc1ccccc1OCC	84*	HIV RNase H inh-2=?
CC(C)Cn1c(N)c(C(=O)COC(=O)C2=COCCO2)c(=O)n(C)c1=O	20
COc1ccccc1N1CCN(C(=O)CCn2c(=O)[nH]c3ccsc3c2=O)CC1	-3
CCCc1[nH]nc2c1C1(CCOC1C)C(C#N)=C(N)O2 (configuration not stated)	-9
COc1cc(-c2nnc3sc(-c4ccccn4)nn23)cc(OC)c1OC	9
O=C(O)C1CSCN1S(=O)(=O)c1cccc2nsnc12 (configuration not stated)	62*	HIV RNase H inh-2=-3
COc1ccc(-c2[nH]c(-c3cccc(OC)c3)nc2SCC(=O)NCc2ccco2)cc1	-4
CCCc1nnc(NC(=O)CCC(=O)N2CCCCC2CC)s1 (configuration not stated)	1
COc1ccc(OC)c(C2CC(=O)N3CN(c4cccc(Cl)c4C)CSC3=C2C#N)c1 (configuration not stated)	21
Cc1ccc(-c2nnc3sc(-c4ccc5c(c4)OCCO5)nn23)cc1	1
COc1cc2[nH]c(=O)n(CCC(=O)N3CCN(c4cccc(C)c4C)CC3)c(=O)c2cc1OC	61*	HIV RNase H inh-2=46
C(=N\n1cnnc1)/c1ccc2ncccc2c1	-14
N#C/C(=C(/O)CN1CCOCC1)c1nc2ccccc2s1	-4
C=C(C)Cn1c(NCCC)nc2c1c(=O)n(C)c(=O)n2C	-2
SMILES	HIV RNase H inh-1	others
Cc1sc(-n2c(C)ccc2C)c(C#N)c1C	65*	HIV RNase H inh-2=?
CCCCn1nnnc1SCC(=O)Nc1ccc2c(c1)OCO2	-4
O=S(=O)(c1cnc[nH]1)N1CCc2ccccc21	-43
N#CC1=C(N)SC(N)=C(C#N)C1c1ccoc1	86*	HIV RNase H inh-2=44
CCOC(=O)c1sc(NC(=O)CSc2nc3c(cc2C#N)CCC3)c(C#N)c1C	43
Cn1cnc2c1c(=O)[nH]c(=O)n2C	2
O=C(O)c1ccc(COCC(F)(F)C(F)F)o1	-8
N#Cc1ccc(OCc2nnc(SCC(=O)N3CCCc4ccccc43)n2-c2ccccc2)cc1	88*	HIV RNase H inh-2=49
C#CCOc1nc(OCC#C)nc(OCC#C)n1	-18
O=C(CSc1nc2ccccc2o1)Nc1ccccc1	-46
COc1ccc(C(=O)NCc2cn3ccsc3n2)cc1OC	-14
O=C(CSc1nccn1-c1ccc(Cl)cc1)NCc1ccc2c(c1)OCO2	-35
O=C(Cn1c(=O)oc2cc(S(=O)(=O)N3CCCCCC3)ccc21)NC1CCCCCCC1	26
Nc1cnn(C2CCCO2)c(=O)n1 (configuration not stated)	-8
N#Cc1c(NC(=O)CSc2ncn[nH]2)sc2c1CCCCC2	-55
Cc1ccc(C2C(C#N)=C(N)SC(N)=C2C#N)c(C)c1	83*	HIV RNase H inh-2=4
O=C(O)c1nn(-c2ccc(Cl)cc2)ccc1=O	4
O=C(O)c1cnc2ccccc2n1	82*	HIV RNase H inh-2=17
O=C(CSc1nc2ccccc2c(=O)n1Cc1ccco1)NCc1ccco1	-1

Source: PubChem BioAssay (University of Pittsburgh Molecular Library Screening Center)
